# In the supplement of paper PMC6555819:
# Key:
# Assay in all cases: PBM binding z-score (relative to random genomic background probes); higher = stronger binding; sequences stand for … in GC…GCGATTGACAGCGTAGAATGAAGG
# [1] = test system: PPARg:RXRa DBDmut IVT, anti-RXR (DBD mutation: RXRa K156A/R161A, NR concentration 270 nM, RXRa partner concentration 90 nM)
# Summary of the method: (§1)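 Binding z-scores take random background probes as their reference. They come from custom Agilent 4×180K protein-binding microarrays incubated 1 h with ligand-free nuclear receptor dimers, with antibodies against each partner (one per run) detecting binding. Scanned fluorescence was regression-normalized.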
# [2] = test system: PPARg:RXRa IVT, anti-PPARg (NR concentration 270 nM, RXRa partner concentration 90 nM)
# Summary of the method: as §1
# [3] = test system: PPARg DBDmut:RXRa IVT, anti-PPARg (DBD mutation: PPARg1 K132A/R137A, NR concentration 270 nM, RXRa partner concentration 90 nM)
# Summary of the method: as §1
# [4] = test system: PPARg DBDmut IVT, anti-PPARg (DBD mutation: PPARg1 K132A/R137A, NR concentration 270 nM)
# Summary of the method: as §1
# [5] = test system: PPARg homodimer (NR concentration 180 nM)
# Summary of the method: as §1
# [6] = test system: PXR:RXRa (NR concentration 270 nM, RXRa partner concentration 90 nM)
# Summary of the method: as §1
# [7] = test system: PXR homodimer (NR concentration 270 nM)
# Summary of the method: as §1
# [8] = test system: RARa:RXR (NR concentration 270 nM, RXRa partner concentration 90 nM)
# Summary of the method: as §1
# [9] = test system: RARa homodimer (NR concentration 270 nM)
# Summary of the method: as §1
# [10] = test system: RARb:RXRa (NR concentration 270 nM, RXRa partner concentration 90 nM)
# Summary of the method: as §1
Sequence,PBM binding z-score [1],PBM binding z-score [2],PBM binding z-score [3],PBM binding z-score [4],PBM binding z-score [5],PBM binding z-score [6],PBM binding z-score [7],PBM binding z-score [8],PBM binding z-score [9],PBM binding z-score [10]
ATCGAATGGTCGACGAGGTGAGTATACACCGTTT,-0.664,0.567,-0.0586,-0.0219,-0.342,-0.323,-0.282,-0.136,-0.0822,0.37
TTACCAAGGTGAAGGTCGTTAATCCCTCTGTAGA,1.67,3.05,-0.743,-0.257,0.621,1.28,0.0227,1.65,-0.0474,1.98
CCAGACATGTGAGAAGGTAACTCAGCCTCGATTA,0.325,-0.238,0.124,0.154,0.72,-0.0196,0.307,0.384,1.03,-0.14
CCTTACGGGTCACGAGGGTATAGCACGACGAGCG,3.29,5.07,0.569,0.0491,2.12,4.23,-0.0662,4.88,0.889,4.44
GGAACGAGGGCATTCGCGTTGATAGCATGGCGAT,2.08,1.86,-0.525,-0.616,-0.126,0.744,-0.0684,0.449,-0.431,1.71
ACTAGCAGGCCTAGGGTCACTCAAGATTAGTCCG,-0.156,0.917,-0.943,-1.16,1.39,2.65,0.0787,3.09,-0.643,2.44
CCAAACAGGTGAGAAGGTAACTCAGCCTCGATTA,1.49,1.46,0.108,-0.155,0.805,-0.406,0.0845,0.105,0.426,0.534
TCTTGTAGATCAGCTGGTTAAGAAAGCTGGCCAA,1.46,-0.0157,-0.253,-0.0877,-0.903,0.0917,-0.51,0.0228,-0.485,-0.526
TCTCGGAGGACACGAAGGTCAGAGCCTTCCAGAG,1.3,0.917,-1.24,-1.76,1.08,2.11,0.864,2.36,0.0341,3.33
ATCTCTAGGTAAAAGATCAGTGAATCCCGAGGAT,2.47,2.26,1.02,0.762,0.847,-0.177,-0.245,0.0916,0.407,-0.0842
GCTCTGAGGACAAGGTCAGAGCTTTGTCCGTAGA,0.898,1.09,-0.229,-0.596,0.274,2,-0.088,2.88,-0.844,3.61
GCTTGTAGATCAAGGTAAAGAAAGACTAAGCTAA,0.905,0.644,-0.0923,0.000518,-0.791,-0.53,-0.448,0.178,-0.716,-0.161
GATACAGGGTCAGCTAGAGGCCTGAGTATGGAAA,1.41,1.85,-0.274,-0.805,1.14,1.73,-0.266,2.75,-0.534,3.74
CATCCAGGGTCAGCTAGGCCAGAGTAGGGACGGC,0.695,2.52,0.576,0.124,1.54,2.31,-0.182,3.25,0.407,4.03
GCTATTAGTTAAAAGGGCAACCGAATGATTCTCG,0.433,0.998,0.676,-0.168,1.15,0.537,0.39,0.874,1.2,1.97
CGACCAAGGTCAGAGAGGTCAGTGAATGCCGAGT,2.95,3.5,0.125,-0.614,5.33,6.21,12.7,5.78,2.47,5.18
CTACCAAGGTGTACAAGGTCGTTGATTACTATTC,0.458,0.771,0.278,0.0269,0.61,1.61,1.18,1.47,0.124,0.901
ATCTCTAGGAAAAGTTCAGTGAAAGATCGATAGA,-0.273,0.00412,1.12,0.44,0.701,1.43,1.46,0.476,1.52,2.17
GCGACTGGGGCATCAGCAGGTCACCATAACTTAA,4,4.06,-0.0316,-0.625,2.67,2.2,0.0166,3.04,0.0286,2.53
CCTACTGGGCCCAGGTCATTGATCAGTCAAAGCA,-0.465,1.3,-0.756,-1.2,0.811,1.72,0.241,2.05,0.064,1.95
TTACCAAGGTGAAAGCTCGTTGATGCACGCCTTG,1.69,2.4,0.152,-0.364,-0.529,-0.393,-1,0.109,-0.866,1.3
AGTTACGGGTCAACGAGGTTATAGCACGCGTATA,2.76,3.97,0.585,1.05,1.48,5.12,2.21,4.6,0.766,4.16
TCATATAGGTTAATGCTAGGTGAAAGTCCGATCT,4.99,4.12,1.41,0.726,1.47,1.13,0.465,1.52,1.51,1.43
CCTTACGGGTCACTCCTGGTTATAGCATCGGAGT,2.58,3.35,0.273,-0.731,1.77,2.67,0.0261,3.18,0.288,3.55
